Measurements taken from PubChem BioAssay (EPA / NIEHS).
The source made the active and inactive calls. Rule for the calls: active = hit-call score of the fitted dose curve at least 0.9, where 1 is the maximum; inactive = score below 0.9.

Test: APR_HepG2_MicrotubuleCSK_24hr: Apredica 24-hour HepG2 Assay for Microtubule CSK Stabilty (AID 2282909)
Conditions: HepG2 microtubule cytoskeleton imaging, actives raise or lower the signal
Procedure: APR_HepG2_24hr is a cell-based, multiplexed-readout assay that uses HepG2, a human liver cell line, with measurements taken at 24 hours after chemical dosing in a 384-well plate.APR_HepG2_MicrotubuleCSK_24hr is one of 10 assay component(s) measured or calculated from the APR_HepG2_24hr assay. It is designed to make measurements of protein conformation, a form of conformation reporter, as detected with fluorescence intensity signals by HCS Fluorescent Imaging technology.Data from the assay component APR_HepG2_MicrotubuleCSK_24hr was analyzed into 1 assay endpoint. This assay endpoint, APR_HepG2_MicrotubuleCSK_24hr, was analyzed with bidirectional fitting relative to DMSO as the negative control and baseline of activity. Using a type of conformation reporter, measures of protein for gain or loss-of-signal activity can be used to understand the signaling at the cellular-level. Furthermore, this assay endpoint can be referred to as a primary readout, because this assay has produced multiple assay endpoints where this one serves a signaling function. To generalize the intended target to other relatable targets, this assay endpoint is annotated to the cell morphology intended target family, where the subfamily is cell conformation.
Cells were treated with dimethyl sulfoxide (DMSO) as a solvent control at a final concentration of 0.5% v/v or with compounds in DMSO with a resulting final DMSO concentration of 0.5% v/v. Compound treatment was done at concentrations of 0.39, 0.78, 1.56, 3.12, 6.24, 12.5, 25, 50, 100, and 200 uM in duplicate on each plate. Cells were treated with compounds for 1, 24, or 72 hr. Carbonyl […] m-chloro-phenylhydrazone (CCCP) and taxol were used as positive controls for mitochondrial function and cytoskeletal stability, respectively; DMSO served as the negative control for this experiment. Cells were fixed by the direct addition of 50 uL formaldehyde in Hank's Balanced Salt Solution (HBSS) to a final concentration of 3.7%. After incubation in the fixation medium for 30 min at room temperature (293-298 K), cells were rinsed twice with HBSS and treated with cell permeabilization buffer (16 uL of 0.5% Triton X-100) for 10 min at room temperature (293-298 K) before labeling. For mitochondrial membrane potential and mitochondrial measurements, pre-fixed cells were incubated with 50 uL of MitoTracker Red CMXRos (Invitrogen) at a concentration of 250 nM for 30 min before fixation. In the remaining cases, post-fixed cells were labeled by incubation with a multiplexed mixture of primary antibodies in HBSS for 60 min at room temperature (293-298 K) to detect immunoreactivity of c-Jun (1:500), phospho-histone H3 (1:100), phospho-histone H2A.x (1:200), p53 (1:400), alpha-tubulin (1:200) and Hoechst 33342 (2 ug/mL). Cells were labeled for multiplexed imaging on two separate plates: a) Hoechst 33342, MitoTracker Red, phospho-histone H3, and alpha-tubulin, and b) Hoechst 33342, phospho-histone H2A.x, and c-Jun. A final rinse with HBSS (50 uL) was performed before analysis. The primary and secondary antibodies for the proteins were phospho-histone H3 (rabbit anti-phospho-histone H3 and FITC-donkey anti-rabbit IgG), phospho-histone H2A.x (mouse anti-phospho-histone H2A.x and FITC-donkey anti-mouse IgG), c-Jun (rabbit anti-phospho-c-Jun and Cy3-donkey anti-rabbit IgG), p53 (sheep anti-p53 and Cy5-donkey anti-sheep IgG), alpha-tubulin (mouse anti-alpha-tubulin and Cy5-donkey anti-mouse IgG). These antibodies are available as the CellCiphr HepG2 assay kit (Millipore).Digital images of each well were captured using a Cellomics ArrayScan VTI (Thermo Scientific Cellomics) (0.8 NA objective, 0.63x optical coupler, and XF-93 filter set) at 20x magnification. The images were acquired using the autofocus feature of the ArrayScan instrument, which entails the following steps. First, the camera focuses on channel 1 (Hoechst 33342), where nuclei are identified. Second, a Z offset of 1 um is used for capturing mitochondria (MitoTracker Red). […]

Row | SMILES | AC50 | outcome
1 | CCCCCCCCCCCCCCO | 107 µM (active) | 
2 | OC(CCl)CCl |  | inactive
3 | OCCNCCO |  | inactive
4 | CNC(C)=O |  | inactive
5 | OCc1ccccc1 |  | inactive
6 | CCCc1ccccc1 |  | inactive
7 | COS(C)(=O)=O |  | inactive
8 | CCc1ccc(O)c(C(C)(C)C)c1 | 80.7 µM (active) | 
9 | C=CN1CCCC1=O |  | inactive
10 | CC(C)CCCCCCOC(=O)C1CCCCC1C(=O)OCCCCCCC(C)C (stereo not given) |  | inactive
11 | O=S(=O)(O)c1ccc(N=Nc2c(O)ccc3cc(S(=O)(=O)O)ccc23)cc1 |  | inactive
12 | C[C@@H](Oc1ccc(CNC(=O)c2cccnc2Oc2ccc3c(c2)OCO3)c(F)c1)C(=O)O |  | inactive
13 | CCOC(N)=O |  | inactive
14 | NC(=O)N(O)[C@@H]1COc2cc(OCc3ccccc3)ccc21 |  | inactive
15 | CCCCCCCCCC |  | inactive
16 | COc1cc2c(c(OC)c1OC)-c1ccc(OC)c(=O)cc1[C@@H](NC(C)=O)CC2 |  | inactive
17 | CCCCCCCCCCCCCCCCOS(=O)(=O)O |  | inactive
18 | C=CCc1cc(S(=O)(=O)c2ccc(O)c(CC=C)c2)ccc1O |  | inactive
19 | c1ccc2c(c1)-c1cccc3c1c-2cc1ccccc13 |  | inactive
20 | O=C(O)c1ccc2c(c1)nc(C(=O)NC1CCN(C3CC3)CC1)n2Cc1cc(-c2ccc(Cl)s2)on1 |  | inactive

Row | SMILES | AC50 | outcome
21 | NC(N)=O |  | inactive
22 | OCC(CO)(CO)CO |  | inactive
23 | NC(=O)N1c2ccccc2C=Cc2ccccc21 |  | inactive
24 | CC1(C)C(=O)N(Cl)C(=O)N1Cl |  | inactive
25 | Cc1ccc(S(=O)(=O)NC(=O)NN2CCCCCC2)cc1 |  | inactive
26 | NNC(=O)c1ccncc1 |  | inactive
27 | CCCCCCCC/C=C\CCCCCCCC(=O)OC[C@@H](O)[C@H]1OC[C@H](O)[C@H]1O |  | inactive
28 | Cn1cc[nH]c1=S |  | inactive
29 | CCOc1ccc2[nH]cc(C(=O)NCc3ccccc3)c(=O)c2n1 |  | inactive
30 | CC(=O)c1ccccc1 |  | inactive
31 | c1ccc(C(O[C@@H]2CCCN(CCc3ccc4c(c3)OCO4)C2)c2ccccc2)cc1 | 88.3 µM (active) | 
32 | O=C(O)[C@H](O)[C@@H](O)C(=O)O |  | inactive
33 | CCN(CC)C(=S)SSC(=S)N(CC)CC | 78.9 µM (active) | 
34 | O=C(O)c1cccc(C(=O)O)c1 |  | inactive
35 | O=S1(=O)CCCO1 |  | inactive
36 | Cc1nc(-c2ccccn2)ncc1C(=O)Nn1cc(C)c2cc(F)ccc21 |  | inactive
37 | Cc1nccn1-c1ccc(Sc2cccc(C3(C(N)=O)CCOCC3)c2)cc1 |  | inactive
38 | O=C(NO)C1(NS(=O)(=O)c2ccc(Oc3ccc(F)cc3)cc2)CCOCC1 |  | inactive
39 | CCc1cccc(CC)c1N |  | inactive
40 | COc1cc(C(C)C)c2c(c1)S(=O)(=O)N(COc1cc(=O)n3cccc(OCCN4CCCCC4)c3n1)C2=O | 15.8 µM (active) | 
